Assay outcomes as filed in PubChem BioAssay.
Most compounds without a hit are left out; they make up all but 4.4% or so of the library.
TIM10 inh: growth inhibitors of TIM10 yeast strain | S. cerevisiae TIM10 strain growth, BacTiter-Glo luminescence, 24 h | inhibition, % at 10 µM | 330,000 compounds, 1.4% hits | AID 463195;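 active = inhibition of 40% or more at the single tested concentration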;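 also: wild-type TIM10 isogenic control strain grown at permissive 25 °C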
SUMO Mot1 rescue: SUMOylation pathway inhibition by Mot1-301 growth rescue; growth rescue, % at 18.8 µM; 320,000 compounds, 1% hits; S. cerevisiae Mot1-301 growth rescue, ATP luminescence, 38.5C; percent above DMSO median, 100 means doubled; AID 2716;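 active = every valid replicate shows activation above 250% relative to neutral control wells; inactive = the rest, any valid replicate at or below 250%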
tim23-1 inh: growth inhibitors of tim23-1 mutant yeast; AID 463212; 330,000 compounds, 1.3% hits; S. cerevisiae tim23-1 growth, BacTiter-Glo luminescence, 24 h; inhibition, % at 20 µM;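 active = growth inhibition of the mutant yeast at or above 50%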;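 also: temperature-sensitive mutant grown at 25 °C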
tim10-1 inh: growth inhibitors of tim10-1 mutant yeast; S. cerevisiae tim10-1 ts strain growth, BacTiter-Glo, 24 h; inhibition, % at 20 µM; 330,000 compounds, 2.2% hits; AID 463190;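 active = inhibition of at least 40%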;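 also: mutant grown at 25 °C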
PfHsp90 yeast 2: reduces growth (ATP signal) of yeast expressing P. falciparum Hsp90. S. cerevisiae expressing PfHsp90, BacTiter-Glo ATP, 48 h; yeast lacking PDR1 and PDR3 efflux regulators. 310,000 compounds, 0.32% hits. AID 504621. inhibition, % at 9.4 µM;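 active = every replicate shows inhibition above about 80%, whatever the replicate mean, limit read from the data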
tim10-1 conf: confirmation of tim10-1 mutant yeast growth inhibitors. shares compounds with tim10-1 inh. S. cerevisiae tim10-1 ts strain growth, BacTiter-Glo, 24 h. inhibition, % at 20 µM. 7,400 compounds, 56% hits;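 active = inhibition of yeast growth at or above a set limit in either of two repeat tests at 20 µM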;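 also: tim10-1 mutant grown at permissive 25 °C to find synthetic lethal compounds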
TIM10 conf: TIM10 yeast growth inhibition, confirmed; S. cerevisiae tim10 strain growth, BacTiter-Glo luminescence, 24 h; shares compounds with TIM10 inh; inhibition, % at 10 µM; 4,600 compounds, 63% hits;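 active = inhibition of yeast growth at or above a set limit in either of two replicates at 10 µM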; also: this counterscreen used the strain with wild-type TIM10
tim23-1 confirm: confirmation of tim23-1 mutant yeast growth inhibitors; shares compounds with tim23-1 inh; S. cerevisiae tim23-1 growth, BacTiter-Glo luminescence, 24 h; inhibition, % at 20 µM; 4,400 compounds, 83% hits; AID 463218;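 active = inhibition above about 39% in either of two replicate wells at 20 µM, limit read from the data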;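 also: temperature-sensitive tim23-1 mutant grown at 25 °C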
A number is an active result.

How did COc1ccc(N2C(=O)NC(=O)/C(=C/c3ccc([N+](=O)[O-])s3)C2=O)cc1 do in these assays?
TIM10 inh: 90; SUMO Mot1 rescue: inactive; tim23-1 inh: 61; tim10-1 inh: 62; tim10-1 conf: 71; TIM10 conf: 69; tim23-1 confirm: 76

How did OC(Cn1c2ccccc2c2ccccc21)C[n+]1cccc2ccccc21 (stereo not drawn) do in these assays?
TIM10 inh: 57; SUMO Mot1 rescue: inactive; tim23-1 inh: inactive; tim10-1 inh: 49; PfHsp90 yeast 2: inactive; tim10-1 conf: 43; TIM10 conf: 43

Results for CCSc1cc(C2C(C#N)=C(N)Oc3n[nH]c(C)c32)c(C)o1 (stereo not drawn) ?
TIM10 inh: 48; SUMO Mot1 rescue: inactive; tim23-1 inh: inactive; tim10-1 inh: 63; PfHsp90 yeast 2: inactive; tim10-1 conf: 47; TIM10 conf: 45

How did O=C1NC(=O)N(Cc2ccc(F)cc2)C(=O)/C1=C\c1ccc(N2CCCC2)cc1 do in these assays?
TIM10 inh: inactive; SUMO Mot1 rescue: inactive; tim23-1 inh: inactive; tim10-1 inh: inactive; PfHsp90 yeast 2: inactive

What do the screens show for `COc1ccc(CN2Cc3cnnn3-c3ccccc3C2C)cc1` (stereo not drawn)?
PfHsp90 yeast 2: inactive

How did O=C1NC(=O)N(Cc2ccc(F)cc2)C(=O)/C1=C\c1ccc([N+](=O)[O-])s1 do in these assays?
TIM10 inh: 83; SUMO Mot1 rescue: inactive; tim23-1 inh: 60; tim10-1 inh: 70; PfHsp90 yeast 2: 101; tim10-1 conf: 75; TIM10 conf: inactive; tim23-1 confirm: 76

What do the screens show for `COc1cc(/C=C/[N+](=O)[O-])ccc1O`?
TIM10 inh: inactive; SUMO Mot1 rescue: inactive; tim23-1 inh: 77; tim10-1 inh: 43; PfHsp90 yeast 2: inactive; tim10-1 conf: inactive; tim23-1 confirm: 76

Results for CN(C)C(=O)Oc1ccc(Br)c2ccccc12 ?
TIM10 inh: inactive; SUMO Mot1 rescue: inactive; tim23-1 inh: inactive; tim10-1 inh: inactive

Results for CCOc1ccc(-n2c(-c3cccs3)nc3ccccc3c2=O)cc1 ?
TIM10 inh: inactive; SUMO Mot1 rescue: inactive; tim23-1 inh: inactive; tim10-1 inh: inactive; PfHsp90 yeast 2: inactive

Results for FC(F)(F)c1ccccc1CNCCc1c[nH]c2ccccc12 ?
TIM10 inh: 61; SUMO Mot1 rescue: inactive; tim23-1 inh: inactive; tim10-1 inh: 43; PfHsp90 yeast 2: inactive; tim10-1 conf: 62; TIM10 conf: 60

What do the screens show for `Cc1cc(C)cc(N2C(=O)NC(=O)/C(=C\c3cccn3-c3ccccc3)C2=O)c1`?
TIM10 inh: inactive; SUMO Mot1 rescue: inactive; tim23-1 inh: inactive; tim10-1 inh: inactive; PfHsp90 yeast 2: inactive

How did O=S(=O)(c1ccc(F)cc1)N1CCCCC1c1cccnc1 (stereo not drawn) do in these assays?
TIM10 inh: inactive; SUMO Mot1 rescue: inactive; tim23-1 inh: inactive; tim10-1 inh: inactive; PfHsp90 yeast 2: inactive

What do the screens show for `COC(=O)C1=C(c2cccc(Cl)c2)C[C@@H]2CC[C@H]1N2C(=O)N1CCCC1`?
TIM10 inh: inactive; SUMO Mot1 rescue: inactive; tim23-1 inh: inactive; tim10-1 inh: inactive; PfHsp90 yeast 2: inactive

What do the screens show for `COc1ccc(CN2C(=O)NC(=O)/C(=C/c3ccc([N+](=O)[O-])s3)C2=O)cc1`?
TIM10 inh: 82; SUMO Mot1 rescue: inactive; tim23-1 inh: 59; tim10-1 inh: 67; PfHsp90 yeast 2: 101; tim10-1 conf: 75; TIM10 conf: inactive; tim23-1 confirm: 75

How did CCOC(=O)c1ccc(N2C(=O)CC(N3CC=C(c4ccc(F)cc4)CC3)C2=O)cc1 (stereo not drawn) do in these assays?
TIM10 inh: 57; SUMO Mot1 rescue: inactive; tim23-1 inh: inactive; tim10-1 inh: 63; PfHsp90 yeast 2: inactive; tim10-1 conf: 62; TIM10 conf: 44

How did O=C1NC(=O)N(Cc2ccco2)C(=O)/C1=C\c1cccn1CCOc1ccc(Cl)cc1 do in these assays?
TIM10 inh: 41; tim23-1 inh: inactive; tim10-1 inh: 47; PfHsp90 yeast 2: inactive; tim10-1 conf: 41; TIM10 conf: 39

Results for CCN(CC)c1ccc(/C=C/[N+](=O)[O-])cc1 ?
TIM10 inh: inactive; SUMO Mot1 rescue: inactive; tim23-1 inh: inactive; tim10-1 inh: inactive; PfHsp90 yeast 2: inactive

How did CN1C(=O)/C(=C/c2cccn2-c2ccc3ccccc3c2)C(=O)NC1=S do in these assays?
TIM10 inh: 46; SUMO Mot1 rescue: inactive; tim23-1 inh: 66; tim10-1 inh: 56; PfHsp90 yeast 2: inactive; tim10-1 conf: 53; TIM10 conf: 49; tim23-1 confirm: 64

Results for Fc1ccc(C[n+]2c(-c3ccccc3)cc(-c3ccccc3)cc2-c2ccccc2)cc1 ?
TIM10 inh: 49; SUMO Mot1 rescue: inactive; tim23-1 inh: inactive; tim10-1 inh: 55; tim10-1 conf: 52; TIM10 conf: 59

What do the screens show for `c1ccc2c(c1)[IH]c1ccccc1-2`?
PfHsp90 yeast 2: inactive

How did Cc1ccc(Cn2nnnc2CN2CCC(n3nnc4cc(C)ccc43)CC2)cc1 do in these assays?
TIM10 inh: 50; SUMO Mot1 rescue: inactive; tim23-1 inh: inactive; tim10-1 inh: 52; PfHsp90 yeast 2: inactive; tim10-1 conf: 46; TIM10 conf: 28

Results for COc1ccc(NC(=S)NC(NC(=O)CF)C(Cl)(Cl)Cl)c([N+](=O)[O-])c1 (stereo not drawn) ?
TIM10 inh: inactive; SUMO Mot1 rescue: inactive; tim23-1 inh: inactive; tim10-1 inh: inactive

What do the screens show for `Cc1ccc(NC(=O)CN2C(=O)CN=C(c3ccccc3)c3cc(Cl)ccc32)cc1`?
TIM10 inh: inactive; tim23-1 inh: 61; tim10-1 inh: 45; PfHsp90 yeast 2: inactive; tim10-1 conf: inactive; tim23-1 confirm: 52

Results for Cc1ccc(/C=C2\C(=O)NC(=S)N(c3ccc(F)cc3)C2=O)s1 ?
TIM10 inh: 43; SUMO Mot1 rescue: inactive; tim23-1 inh: 55; tim10-1 inh: 70; PfHsp90 yeast 2: inactive; tim10-1 conf: 36; TIM10 conf: 38; tim23-1 confirm: 72

How did CCCCCCn1c(O)c(C=NCCCn2ccnc2)c(=O)[nH]c1=O do in these assays?
TIM10 inh: inactive; SUMO Mot1 rescue: inactive; tim23-1 inh: inactive; tim10-1 inh: inactive; PfHsp90 yeast 2: inactive
